This is part of a sample that, as a whole, favours compounds with a hit. Of some 83,000 tested, about 20% had one in any assay.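 The endpoint reported here, percent growth, reads 100 for growth as untreated, 0 for no net growth and -100 for all cells dead.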 The source made the active and inactive calls. Rule for the calls: active = growth percent below 10; inactive = the rest.
System: LOX IMVI melanoma
Assay: NCI-60 one-dose screen, 48 h (100 = growth as untreated, 0 = no growth, -100 = all killed)
Conditions: 10 µM unless noted

SMILES | growth
Cc1cc(C)n(-c2nc(-c3cccs3)c(C#N)c(=O)[nH]2)n1 | 84.7% (inactive)
COc1ccc(C2C(c3ccccc3)C(=O)N2c2cc(OC)c(OC)c(OC)c2)cc1I (stereo not given) | 24.3% (inactive)
CC(C)(C)c1ccc2oc(=O)n(SC(Cl)(Cl)Cl)c2c1 | 93.4% (inactive)
CCOC(=O)c1c(C)nc2c(c1N)/C(=C/c1ccccn1)C(=O)N2Cc1ccccc1 | -88.4% (active)
O=C(Nc1cccc(-c2cccc(F)c2)c1)C1CCN(Cc2cccc3cccnc23)CC1 | 3.29% (active)
COc1ccc(C(C)c2cc(OC)c(OC)c(OC)c2)cc1 (stereo not given) | 26.1% (inactive)
Cc1ccc(SC2c3ccc(C)cc3Oc3nc(N)c(C#N)c(N)c32)cc1 (stereo not given) | 37.7% (inactive)
COC(=O)/C=C/c1cc(OC)c2c(c1)[C@@H](C(=O)OC)[C@H](c1ccc(OC)c(OC)c1)O2 | 51.1% (inactive)
C#CCN(CCCOc1ccc(Cl)cc1Cl)CCCSC(=O)CCCCCN1/C(=C\C=C2/CCCC(/C=C/C3=[N+](CCCCCC(=O)[O-])c4ccccc4C3(C)C)=C2Cl)C(C)(C)c2ccccc21 | -29.8% (active)
O=C1NCc2ccc3c(-c4cccc(Cl)c4)c[nH]c3c21 | 35% (inactive)
O=C(/C(=C\c1c(-c2ccccc2)[nH]c2ccccc12)S(=O)(=O)c1ccccc1)c1ccccc1 | 58.9% (inactive)
N#Cc1c(-c2ccc(F)cc2)nc(N=Nc2c(O)[nH]c3ccccc23)nc1N1CCOCC1 | 74.9% (inactive)
CC(=O)OC[C@]12CC[C@@H](c3cn(Cc4ccc(Cn5cc([C@@H]6CC[C@]7(COC(C)=O)CC[C@]8(C)[C@H](CC[C@@H]9[C@@]%10(C)CC[C@H](OC(C)=O)C(C)(C)[C@@H]%10CC[C@]98C)[C@@H]67)nn5)cc4)nn3)[C@@H]1[C@H]1CC[C@@H]3[C@@]4(C)CC[C@H](OC(C)=O)C(C)(C)[C@@H]4CC[C@@]3(C)[C@]1(C)CC2 | 97.3% (inactive)
Cc1c(Br)cccc1NC(=O)c1sc2nc3c(cc2c1N)CN(Cc1ccccc1)CC3 | 30.9% (inactive)
COc1cccc(C(=O)OCCn2nc3c4c(cccc42)C(=O)c2ccccc2-3)c1O | 37.6% (inactive)
